Data taken from the supplement of paper PMC6555819.

Assays:
Assay in all cases: PBM binding z-score (relative to random genomic background probes); higher = stronger binding; sequences stand for … in GC…GCGATTGACAGCGTAGAATGAAGG
[1] = tested on: FXR:RXRa (NR concentration 270 nM, RXRa partner concentration 90 nM)
Summary of the method: (§1)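 Antibodies against each partner of ligand-free nuclear receptor dimers (one per run) detected binding on custom Agilent 4×180K protein-binding microarrays after 1 h incubation. The double-stranded probes had 34-nt variable regions carrying direct-repeat seeds, single-nucleotide variants, half-site ablations and random human genomic background sequences. Binding z-scores, from regression-normalized fluorescence, use the random background probes as reference.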

[2] = tested on: LXRa:RXRa (NR concentration 270 nM, RXRa partner concentration 90 nM)
Summary of the method: as §1

[3] = tested on: LXRa homodimer (NR concentration 270 nM)
Summary of the method: as §1

[4] = tested on: LXRb:RXRa (NR concentration 270 nM, RXRa partner concentration 90 nM)
Summary of the method: as §1

[5] = tested on: LXRb homodimer (NR concentration 270 nM)
Summary of the method: as §1

[6] = tested on: PPARa:RXRa (NR concentration 270 nM, RXRa partner concentration 90 nM)
Summary of the method: as §1

[7] = tested on: PPARg:RXRa (NR concentration 180 nM, RXRa partner concentration 90 nM)
Summary of the method: as §1

[8] = tested on: PPARg:RXRa 270nM:90nM, anti-RXR (NR concentration 270 nM, RXRa partner concentration 90 nM)
Summary of the method: as §1

[9] = tested on: PPARg:RXRa 30nM:10nM, anti-RXR (NR concentration 30 nM, RXRa partner concentration 10 nM)
Summary of the method: as §1

[10] = tested on: PPARg:RXRa 90nM:30nM, anti-RXR (NR concentration 90 nM, RXRa partner concentration 30 nM)
Summary of the method: as §1

[11] = tested on: PPARg:RXRa DBDmut IVT, anti-RXR (DBD mutation: RXRa K156A/R161A, NR concentration 270 nM, RXRa partner concentration 90 nM)
Summary of the method: as §1

[12] = tested on: PPARg:RXRa IVT, anti-PPARg (NR concentration 270 nM, RXRa partner concentration 90 nM)
Summary of the method: as §1

[13] = tested on: PPARg DBDmut:RXRa IVT, anti-PPARg (DBD mutation: PPARg1 K132A/R137A, NR concentration 270 nM, RXRa partner concentration 90 nM)
Summary of the method: as §1

[14] = tested on: PPARg DBDmut IVT, anti-PPARg (DBD mutation: PPARg1 K132A/R137A, NR concentration 270 nM)
Summary of the method: as §1

[15] = tested on: PPARg homodimer (NR concentration 180 nM)
Summary of the method: as §1

[16] = tested on: PXR:RXRa (NR concentration 270 nM, RXRa partner concentration 90 nM)
Summary of the method: as §1

[17] = tested on: PXR homodimer (NR concentration 270 nM)
Summary of the method: as §1

[18] = tested on: RARa:RXR (NR concentration 270 nM, RXRa partner concentration 90 nM)
Summary of the method: as §1

[19] = tested on: RARa homodimer (NR concentration 270 nM)
Summary of the method: as §1

[20] = tested on: RARb:RXRa (NR concentration 270 nM, RXRa partner concentration 90 nM)
Summary of the method: as §1

Sequence	PBM binding z-score [1]	PBM binding z-score [2]	PBM binding z-score [3]	PBM binding z-score [4]	PBM binding z-score [5]	PBM binding z-score [6]	PBM binding z-score [7]	PBM binding z-score [8]	PBM binding z-score [9]	PBM binding z-score [10]	PBM binding z-score [11]	PBM binding z-score [12]	PBM binding z-score [13]	PBM binding z-score [14]	PBM binding z-score [15]	PBM binding z-score [16]	PBM binding z-score [17]	PBM binding z-score [18]	PBM binding z-score [19]	PBM binding z-score [20]
TCTTGTAGATCAGCAGGTTAAGGAAGCTGGCCAA	0.249	0.362	-0.204	0.224	-0.678	0.814	-0.515	1.47	2.53	2.02	1.63	0.577	-1.02	-0.0477	-0.0347	0.121	-0.363	0.277	-0.25	0.316
TCATATAGGTAATGCAGGTGAAAGTCGGCATCTA	0.698	0.973	0.228	0.199	-0.224	2.23	1.65	2.58	3.86	2.86	4.18	4.3	0.872	1.17	0.782	0.415	0.211	0.602	0.52	0.41
GCTTGTCGATCAAGGTTAAGAAAGACTAAGCTAA	0.467	0.896	-0.687	0.589	-0.963	1.17	-0.154	0.57	0.0048	0.112	-0.33	0.582	0.163	0.0381	-0.626	0.592	-0.652	0.89	-0.654	0.682
CCTTACGGGTCAAGGTCATAGCACGGGTGGTACG	6.75	5.29	1.9	4.12	0.624	5.78	6.03	5.86	2.53	4.68	1.92	4.64	0.493	-0.425	2.88	5.05	1.3	5.28	0.441	5
ACTATTAGCTGAGACGAGGGCAACCGATAGGTTG	0.185	-0.00873	0.0861	0.0453	0.238	0.0501	0.663	0.238	-0.205	0.302	-0.032	0.377	-0.216	-0.0358	-0.21	0.33	0.536	0.226	0.488	0.935
ATCTCTAGGTAAAAGTTCAGTGTATCCCGAGGAT	0.805	1.47	1.82	1.14	0.968	4.08	7.71	8.23	7.05	9.47	2.32	3.71	1.69	1.72	1.66	2.25	2.23	1.53	1.59	2.5
GCGAGCAGGCCATTTGGGTCACTCAATGACGGGC	0.039	-0.0343	-0.692	0.145	-1.06	1.37	0.6	0.408	-0.542	0.0983	0.844	2.03	-1.33	-0.968	0.0566	0.738	0.189	0.937	-0.309	1.69
TCAATGAGGTTAAAGATCAGGGAACGTGGCGTCG	3.28	2.48	-0.228	1.66	0.0519	4.25	5.03	5.65	5.03	5.65	2.63	2.57	0.383	0.398	0.433	1.83	-0.0283	3.15	0.278	2.04
TCGAGTAGGTTTGTCGGGGCATTCAGCCAACATA	0.314	0.103	0.0222	0.558	-0.504	0.326	-0.493	0.144	1.1	0.717	0.713	0.173	-1.6	-0.328	0.186	0.311	-0.236	0.224	-0.837	0.0444
TCATATAGCTAAACAGGTGAAAGTCCGTAAGTTA	-0.237	-0.00497	-0.0906	0.338	-0.588	1.08	0.667	1.92	2.64	2.23	1.46	0.758	-0.631	0.119	0.0802	0.228	-0.231	0.404	0.0178	0.215
ATCTCTAGGTAAAAGTTCAGTGAGTCCCGAGGAT	0.932	1.64	1.36	1.11	0.656	4.26	7.9	7.98	7.48	9.16	2.37	3.88	1.34	1.28	1.47	2.06	2.57	1.47	0.867	2.21
TCATATAGGTGAATGCTAGGTGAAAGTCCGATCT	1.13	0.917	-0.0779	0.789	-0.221	2.55	2.75	3.13	3.54	3.07	6.19	5.78	1.9	1.82	1.06	0.532	-0.173	1.33	0.882	1.22
AGAATGAGGTTACCAAAGATCAGAGAAACGCTTG	2.03	6.18	0.173	3.6	-0.0648	3.32	2.75	2.19	0.774	1.78	3.76	3.32	1.01	0.709	0.304	1.28	0.161	2.02	0.489	2.09
ATACCAAGGTGGTCGTGAGGTCGTTGATACTAAC	1.49	0.821	0.382	1.05	-0.378	1.21	0.268	0.0614	-0.274	-0.258	-0.434	0.335	0.113	0.0753	0.722	2.61	1.69	1.99	0.748	1.08
AGAACGAGGGCACGCTGAGCTGATAGCAGAGTAG	0.647	0.277	-0.751	-0.0518	-0.909	1.98	1.91	1.81	0.448	0.908	4.56	3.89	0.483	-0.228	0.179	-0.0742	-0.541	0.485	-0.937	2.39
CCTATTAGTTAACCATAAGGGCAACCGAAGCTCG	0.323	0.341	0.429	0.249	0.486	0.386	0.374	0.215	0.166	0.0193	0.296	0.65	0.701	0.763	1.71	0.409	0.723	0.812	1.42	1.41
CTACCAAGGTGAACAAGGTCGTCGATTACTATTC	1.41	1.49	0.0578	1.95	-0.568	2.77	1.41	1.59	0.0715	0.943	2.69	2.94	0.293	-0.426	1.09	2.61	0.761	2.65	0.41	2.27
GCTAGCACGCCATTTGGGTCACTCAATGACGGGC	-0.103	-0.15	-0.585	-0.179	-1.07	1.13	0.747	0.379	-0.294	0.152	0.446	1.27	-1.77	-1.29	-0.0391	0.0907	-0.533	0.592	-0.962	0.997
CCTGCTAGGTCGTGGTCAGCTAATCTACAGTATG	0.204	0.138	-0.589	0.0814	-0.563	0.699	-0.0367	0.111	-0.191	0.0176	1.33	0.742	-0.546	-0.828	0.0786	0.00895	-0.22	0.444	-0.694	1.71
TCGTGTAGATCAGCAGGTTAAGAAAGCTGGCCAA	-0.188	0.0517	-0.312	0.0213	-0.844	0.437	-0.564	0.79	1.98	1.42	1.06	-0.357	-0.818	-0.881	0.306	-0.0142	-0.356	0.167	-0.19	-0.0644
TCTTGTAGATCAACAGGAGATTAAGAAAGATCGA	-0.494	-0.198	-0.713	-0.321	-0.695	0.133	0.237	0.964	2.14	1.68	1.37	0.548	1.52	0.865	-0.322	-0.306	-0.21	-0.526	-0.298	-0.393
TAGCCTAGGTCAGATCGGGCCAGAATACGCTATA	1.65	1.06	-0.312	0.942	-0.714	1.79	0.869	0.835	-0.187	0.398	0.095	1.57	-0.542	-0.739	0.124	0.946	-0.549	1.87	-0.627	2.93
CAAACTAGGTCACGAAAGTTCAAAGTCGAATGAC	6.48	7.84	8.43	6.15	1.48	6.14	9.94	8.29	6.58	8.35	8.72	9.1	2.45	4.02	4.73	7.11	8.3	6.02	2.95	5.27
ATCGAAGGGTCGACGAGGTGAGTATACACCGTTT	1.51	0.812	-0.587	0.951	-0.33	2.44	1.3	0.831	0.448	0.6	-0.299	0.882	-0.145	0.665	0.411	1.11	-0.598	2.02	-0.471	2.3
AGAATGAGGTTTTACGTAGATCAGGGAAGAAAGT	-0.139	-0.0557	-0.184	-0.13	-0.304	-0.000129	0.251	-0.0665	0.263	0.297	0.314	-0.118	0.643	0.771	0.322	0.0449	0.0851	0.000653	0.0667	-0.00199
CCAGACAGCTGAAAGGTAACTCAGTCTGGTACGC	-0.259	-0.27	-0.368	-0.00199	-0.748	0.193	0.377	-0.223	-0.581	-0.401	-0.0276	-0.495	-0.361	-0.671	-0.141	-0.177	-0.344	0.0105	-0.368	0.0484
ATCTCTACGTAAGACTCAGTTCAGTGAAGAACGC	0.165	0.16	0.552	0.484	0.986	0.0277	0.265	0.146	0.213	0.131	-0.086	0.118	0.872	1.57	0.776	1.09	1.22	0.208	0.199	0.279
GGAACGAGGGCAAGTCGATAGCAGAGTTTGATGG	0.383	0.00226	-0.566	-0.0585	-0.781	1.48	0.928	0.703	-0.275	0.116	3.57	2.5	-0.206	-0.527	-0.162	0.167	0.469	-0.0113	-0.744	2.41
